Where “and” joins values, the source holds several entries; their conditions need not be identical. Equal values may be shown once. Inconclusive results are not listed. Calls of active or inactive are those of the source. Unless noted, calls come from the whole dose curve; as a rule, active = well fitted curve in the direction sought with a large enough effect; inconclusive = small, poorly fitted or top-dose-only effect, or another doubt; inactive = no such curve, though single readings can be large; an effect the other way counts as inactive or inconclusive.
How the values were obtained:
[1] = Cell Viability - BJ (AID 421; calls by dose curve;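 note: potency is the fitted concentration of half-maximal effect; cells exposed to compound for 40 hours at 37 °C before readout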); conditions: BJ fibroblast viability, qHTS
Procedure, shortened: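 Luminescent ATP signal (CellTiter-Glo, 20 min at room temperature) served as the read-out of viable BJ cells after 40 hours of compound treatment. Responses were scaled between DMSO and 100 uM tamoxifen, and AC50 values were obtained by Hill modeling.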

[2] = Cell Viability - Jurkat (AID 426;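 active = dose-dependent loss of cell ATP signal giving a full or clear fitted curve, ranked by lower potency value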;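 note: potency is the fitted concentration of half-maximal effect; cells exposed to compound for 40 hours at 37 °C before ATP read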); conditions: qHTS
Procedure, shortened: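 Seed 5000 Jurkat E6-1 cells/well; add compound; incubate 40 hr at 37 °C; add CellTiter-Glo; wait 20 min at room temperature; read luminescence. Fit concentration-response with Hill equation for AC50.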

[3] = Cell Viability - Hek293 (AID 427;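 active = compounds whose dose-response curve shows a full or clear partial loss of cell viability, called from curve shape rather than a numeric limit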;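 note: potency is the fitted concentration of half-maximal effect; cells exposed to compound for 40 hours at 37 °C before reading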); conditions: qHTS
Procedure, shortened: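 Luminescent ATP read-out (CellTiter-Glo, 20 min RT) after 40 hr compound exposure at 37 °C in complete medium. Signal normalized to DMSO (basal) and 100 uM tamoxifen (100% inhibition); concentration-response fitted with the standard Hill equation to give AC50.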

[4] = Cell Viability - HepG2 (AID 433; calls by dose curve;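 note: potency is the fitted concentration of half-maximal effect; potency for ATP loss meaning cytotoxicity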); conditions: qHTS
Procedure, shortened: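 Cytotoxicity read as ATP loss (CellTiter-Glo luminescence) after 40 hr compound exposure of HepG2, 1500 cells/well, 37 °C. AC50 by Hill equation; 0% set by DMSO, 100% inhibition by 100 uM tamoxifen.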

[5] = Cell Viability - MRC5 (AID 434; calls by dose curve;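 note: potency is the fitted concentration of half-maximal effect; cells exposed to compound for 40 hours at 37 °C; potency reflects cytotoxicity seen as loss of intracellular ATP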); conditions: MRC5 lung fibroblast viability, qHTS
Procedure, shortened: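 MRC5 normal human lung fibroblasts (1500/well) were treated with compounds for 40 hr at 37 °C in complete medium, and viable cells were measured as intracellular ATP by CellTiter-Glo luminescence. AC50 came from Hill fits, normalized to DMSO and 100 uM tamoxifen.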

[6] = Cell Viability - Mesenchymal (AID 546); conditions: mesenchymal cells viability, qHTS; series mostly up to 91.7 µM;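 note: cells exposed to compound for 40 hours before reading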
Procedure, shortened: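 Normal human renal glomerulus-derived kidney mesenchymal cells, 1000 per well in complete medium, were treated with compounds for 40 hr at 37 °C. Viability was read as intracellular ATP by CellTiter-Glo luminescence; AC50 values came from Hill-equation fits of qHTS concentration-response data.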

[7] = Cellular Toxicity (caspase-3) HepG2 (AID 654); conditions: HepG2 caspase-3 activation, luminescence, 0% = DMSO only, 100% = tamoxifen; series mostly up to 92.2 µM;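 note: cells exposed to compound for 16 hours before reading; 0% = DMSO alone and 100% = caspase signal from 100 µM tamoxifen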
Procedure, shortened: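 qHTS, HepG2, 1500 cells/well, complete medium; cpd 16 h 37 °C; Caspase-Glo 3/7, 20 min RT; lum. Norm: DMSO vs 100 uM tamoxifen; AC50 Hill fit.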

[8] = Cellular Toxicity (caspase-3) HUV-EC-C (AID 656); conditions: HUV-EC-C cells, caspase-3 activation (apoptosis), vehicle = 0, 100 µM tamoxifen = 100%; series mostly up to 92.2 µM
Procedure, shortened: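 Luminescent Caspase-Glo 3/7 readout after 16 h, 37 °C compound exposure of HUV-EC-C endothelial cells, 1000 per well, complete medium. AC50 derived by Hill fitting, with DMSO as baseline and 100 uM tamoxifen as full activation.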

[9] = Cellular Toxicity (caspase-3) BJ (AID 658); conditions: BJ fibroblasts, luminescence, normalized: DMSO 0%, staurosporine 100%; series mostly up to 91.7 µM;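 note: cells exposed to compound for 16 hours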
Procedure, shortened: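 Luminescent aminoluciferin-substrate cleavage reports caspase 3/7 activity in normal human BJ fibroblasts after 16 hr compound exposure at 37 °C. Normalized to DMSO (basal) and 10 uM staurosporine (100%); AC50 from Hill fit of concentration-response.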

[10] = Cellular Toxicity (caspase-3) MRC-5 (AID 659); conditions: MRC-5 cells, luminescence, normalized: DMSO 0%, 10 µM staurosporine 100%; series mostly up to 91.7 µM
Procedure, shortened: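 Luminescence from caspase-cleaved aminoluciferin substrate (Caspase-Glo 3/7, 1 hr RT) reports caspase 3/7 activity in MRC-5 lung fibroblasts after 16 hr compound exposure. Normalized to DMSO basal and 10 uM staurosporine as 100%; AC50 from Hill fits.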

[11] = Cellular Toxicity (caspase-3) SK-N-SH (AID 661); conditions: SK-N-SH caspase-3 activation, qHTS; series mostly up to 91.7 µM;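 note: cells exposed to compound for 16 hours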
Procedure, shortened: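 Caspase 3/7 activation is measured as a luminescence increase from aminoluciferin released by substrate cleavage in SK-N-SH cells after 16 hr compound treatment; values are AC50 from concentration-response curves.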

[12] = Cellular Toxicity (caspase-3) Hek293 (AID 664); conditions: HEK293 caspase-3 activation, DMSO = 0%, 100 µM tamoxifen = 100%; at 92.2 µM (top of the series);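 note: cells exposed to compound for 16 h at 37 °C before readout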
Procedure, shortened: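 Activation of caspase-3/7 is measured as increased luminescence from cleaved peptide-aminoluciferin substrate in HEK293 cells treated 16 hours at 37 °C. AC50 values come from Hill-equation fits of concentration-response data.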

[13] = MultiTox-Fluor Cytotoxicity Assay - LYMP1-001 - Dead Cells (AID 946); conditions: LYMP1-001 lymphoblastoid cells, dead-cell protease fluorescence; series mostly up to 92.2 µM;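 note: 0% = DMSO and 100% = tetraoctylammonium bromide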
Procedure, shortened: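 AC50 from Hill fit of concentration-response; data normalized to DMSO (basal) and 15 uM tetraoctylammonium bromide (100%). LYMP1-001 lymphoblastoid cells, 2500/well, 16 hr compound at 37 C; dead-cell protease fluorescence, Ex/Em 485/520.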

[14] = Cell Viability - LYMP1-002 - Assay at 16 hr (AID 948); conditions: LYMP1-002 lymphoblastoid cell viability; series mostly up to 92.2 µM;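 note: 0% = DMSO alone and full effect = 92 µM tetraoctylammonium bromide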
Procedure, shortened: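 ATP luminescence (CellTiter-Glo) was measured after 16 hr compound exposure at 37 C of 2500 lymphoblastoid LYMP1-002 cells per well. Concentration-response curves were fitted with the Hill equation to give AC50.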

[15] = MultiTox-Fluor Cytotoxicity Assay - LYMP1-002 - Live Cells (AID 955); conditions: LYMP1-002 lymphoblastoid live-cell protease fluorescence viability; series mostly up to 46.1 µM;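 note: cells exposed to compound for 16 hours; % is set by controls: 0 for no effect and ±100 for the full control effect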
Procedure, shortened: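 Cytotoxicity in the human lymphoblastoid line LYMP1-002 is measured as loss of live-cell protease activity after 16 h treatment in complete culture medium. AC50 is derived from Hill-equation fits of qHTS concentration-response data.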

[16] = MultiTox-Fluor Cytotoxicity Assay - LYMP1-003 - Dead Cells (AID 961); conditions: LYMP1-003 lymphoblastoid cells, dead-cell protease fluorescence; series mostly up to 92.2 µM;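 note: 0% = DMSO and 100% = tetraoctylammonium bromide; nearly all actives have a fitted effect of over 70% in size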
Procedure, shortened: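 Human lymphoblastoid LYMP1-003 cells (2500/well) were treated with compounds for 16 hr at 37 C in complete medium. Dead-cell protease release was read by bis-AAF-R110 fluorescence (Ex/Em 485/520). AC50 came from Hill fits, normalized to DMSO and 15 uM tetraoctylammonium bromide.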

[17] = Cell Viability - LYMP2-016 (AID 984); conditions: LYMP2-016 lymphoblastoid cell viability, qHTS; series mostly up to 92.2 µM;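 note: cells exposed to compound for 24 hours at 37 °C; % is set by controls: 0 for no effect and ±100 for the full control effect; nearly all actives have a fitted effect of over 55% in size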
Procedure, shortened: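 Cytotoxicity was scored by luminescent ATP content (CellTiter-Glo) after 24 h compound exposure at 37 C of a human lymphoblastoid line at 2500 cells/well. Concentration-response data were fitted to the Hill equation for AC50.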

[18] = Cell Viability - LYMP2-026 (AID 989); conditions: LYMP2-026 lymphoblastoid cell viability, qHTS; series mostly up to 92.2 µM; note: % is set by controls: 0 for no effect and ±100 for the full control effect; nearly all actives have a fitted effect of over 50% in size
Procedure, shortened: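 Concentration-dependent loss of intracellular ATP in human lymphoblastoid cells after 24 hr at 37 C, quantified by luciferase luminescence. AC50 derived from standard Hill equation.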

[19] = qHTS Assay for Identification of Small Molecule Inducers of Hypoxia Response (AID 2120; active = well fitted curve in the direction sought with a large enough effect in the signal ratio, with a control signal flat, not every such curve was filed as active; the % refers to the signal ratio; note: 0% is about no effect); conditions: hypoxia response reporter cells, beta-lactamase ratio readout; series mostly up to 104 µM
Procedure, shortened: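 Induction of beta-lactamase reporter activity was measured in CellSensor HRE-bla ME-180 cells after 17 h compound treatment at 37 degrees C, using CCF4 substrate and the 460nm/530nm emission ratio to derive AC50 values.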

[20] = molecular target: Peroxisome proliferator-activated receptor alpha (Homo sapiens) (UniProt Q07869); assay: qHTS assay for small molecule agonists of the peroxisome proliferator-activated receptor alpha (PPARalpha) signaling pathway (AID 651778); conditions: PathHunter PPARalpha complementation, chemiluminescence, 6 h; hits give high values; note: % of control where 0% means no effect
Procedure, shortened: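 Cells plated at 2,000/well and held overnight at 37 C, 5% CO2, then compound added by pin tool for 6 hr; after PathHunter detection reagent and 60 min at room temperature, chemiluminescence from enzyme complementation was read.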

Peroxisome proliferator-activated receptor alpha (Homo sapiens), sequence (Q07869 whole entry, looked up): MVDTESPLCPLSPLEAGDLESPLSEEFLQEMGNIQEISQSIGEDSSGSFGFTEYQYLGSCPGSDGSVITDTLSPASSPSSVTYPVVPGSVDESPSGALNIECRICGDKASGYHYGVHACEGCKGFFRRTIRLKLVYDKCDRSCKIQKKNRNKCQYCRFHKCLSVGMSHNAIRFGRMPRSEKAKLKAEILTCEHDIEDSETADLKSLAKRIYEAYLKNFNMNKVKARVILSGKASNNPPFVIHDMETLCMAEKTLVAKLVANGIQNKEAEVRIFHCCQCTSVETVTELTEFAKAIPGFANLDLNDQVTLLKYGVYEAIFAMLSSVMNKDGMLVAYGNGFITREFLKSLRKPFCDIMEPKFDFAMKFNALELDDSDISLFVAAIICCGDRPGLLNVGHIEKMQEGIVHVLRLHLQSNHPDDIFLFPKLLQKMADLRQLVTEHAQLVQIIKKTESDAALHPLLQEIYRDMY

C=C(Cl)CCl
inactive: Potency [1] > 92 µM | Potency [2] > 92 µM | Potency [3] > 92 µM | Potency [4] > 92 µM | Potency [5] > 92 µM | Potency [6] | outcome [7] | outcome [8] | outcome [9] | outcome [10] | Potency [11] | caspase-3 activation [12] 0.722% | outcome [13] | outcome [14] | outcome [15] | Potency [16] | Potency [17] | Potency [18] | Potency [19] | max response [20] -4.17%

ClC(Cl)c1ccccc1
inactive: Potency [1] > 92 µM | Potency [2] > 92 µM | Potency [3] > 92 µM | Potency [4] > 92 µM | Potency [5] > 92 µM | Potency [6] | outcome [7] | outcome [8] | outcome [9] | outcome [10] | Potency [11] | caspase-3 activation [12] 0.485% | outcome [13] | outcome [14] | outcome [15] | Potency [16] | Potency [17] | Potency [18] | Potency [19] | max response [20] -0.698%

CC(C)[C@]12CC(=O)[C@H](C)[C@H]1C2
inactive: Potency [1] > 92 µM | Potency [2] > 92 µM | Potency [3] > 92 µM | Potency [4] > 92 µM | Potency [5] > 92 µM | Potency [6] | outcome [7] | outcome [8] | outcome [9] | outcome [10] | Potency [11] | caspase-3 activation [12] -0.456% | outcome [13] | outcome [14] | outcome [15] | Potency [16] | Potency [17] | Potency [18] | Potency [19] | max response [20] 5.79% and -0.343%

N#CCCCCC#N
inactive: Potency [1] > 92 µM | Potency [2] > 92 µM | Potency [3] > 92 µM | Potency [4] > 92 µM | Potency [5] > 92 µM | Potency [6] | outcome [7] | outcome [8] | outcome [9] | outcome [10] | Potency [11] | caspase-3 activation [12] 0.323% | outcome [13] | outcome [14] | outcome [15] | Potency [16] | Potency [17] | Potency [18] | Potency [19] | max response [20] -1.89%

COc1ccccc1N
inactive: Potency [1] > 92 µM | Potency [2] > 92 µM | Potency [3] > 92 µM | Potency [4] > 92 µM | Potency [5] > 92 µM | Potency [6] | outcome [7] | outcome [8] | outcome [9] | outcome [10] | Potency [11] | caspase-3 activation [12] 1.4% | outcome [13] | outcome [14] | outcome [15] | Potency [16] | Potency [17] | Potency [18] | Potency [19] | max response [20] -0.908%

c1ccc(OCC2CO2)cc1 (stereo not given)
inactive: Potency [1] > 92 µM | Potency [2] > 92 µM | Potency [3] > 92 µM | Potency [4] > 92 µM | Potency [5] > 92 µM | Potency [6] | outcome [7] | outcome [8] | outcome [9] | outcome [10] | Potency [11] | caspase-3 activation [12] 0.633% | outcome [13] | outcome [14] | outcome [15] | Potency [16] | Potency [17] | Potency [18] | Potency [19] | max response [20] -5.02%

OCCBr
inactive: Potency [1] > 92 µM | Potency [2] > 92 µM | Potency [3] > 92 µM | Potency [4] > 92 µM | Potency [5] > 92 µM | Potency [6] | outcome [7] | outcome [8] | outcome [9] | outcome [10] | Potency [11] | caspase-3 activation [12] 0.017% | outcome [13] | outcome [14] | outcome [15] | Potency [16] | Potency [17] | Potency [18] | Potency [19] | max response [20] 2.96%

CC[N+](=O)[O-]
inactive: Potency [1] > 92 µM | Potency [2] > 92 µM | Potency [3] > 92 µM | Potency [4] > 92 µM | Potency [5] > 92 µM | Potency [6] | outcome [7] | outcome [8] | outcome [9] | outcome [10] | Potency [11] | caspase-3 activation [12] 3.71% | outcome [13] | outcome [14] | outcome [15] | Potency [16] | Potency [17] | Potency [18] | Potency [19] | max response [20] 1.55%

OCC(Cl)CCl (stereo not given)
inactive: Potency [1] > 92 µM | Potency [2] > 92 µM | Potency [3] > 92 µM | Potency [4] > 92 µM | Potency [5] > 92 µM | Potency [6] | outcome [7] | outcome [8] | outcome [9] | outcome [10] | Potency [11] | caspase-3 activation [12] 1.15% | outcome [13] | outcome [14] | outcome [15] | Potency [16] | Potency [17] | Potency [18] | Potency [19] | max response [20] 0.308%

COC(=O)Nc1cccc(OC(=O)Nc2cccc(C)c2)c1
inactive: Potency [1] > 92 µM | Potency [2] > 92 µM | Potency [3] > 92 µM | Potency [4] > 92 µM | Potency [5] > 92 µM | Potency [6] | outcome [7] | outcome [8] | outcome [9] | outcome [10] | Potency [11] | caspase-3 activation [12] 0.0585% | outcome [13] | outcome [14] | outcome [15] | Potency [16] | Potency [17] | Potency [18] | Potency [19] | max response [20] -6.94%

C=CC(=O)OCC(CC)CCCC (stereo not given)
inactive: Potency [1] > 92 µM | Potency [2] > 92 µM | Potency [3] > 92 µM | Potency [4] > 92 µM | Potency [5] > 92 µM | Potency [6] | outcome [7] | outcome [8] | outcome [9] | outcome [10] | Potency [11] | caspase-3 activation [12] 2.19% | outcome [13] | outcome [14] | outcome [15] | Potency [16] | Potency [17] | Potency [18] | Potency [19] | max response [20] 4.79% and 0.332%
